In PubChem BioAssay AID651718 (The Scripps Research Institute Molecular Screening Center, 2012):
Out of some 360,000 compounds screened, about 2,700 (0.75%) were called active. Cut-off read from the data, not from the text of the source: active = inhibition above about 4.5%; inactive = the rest. Many of the other results were omitted from the sample, so actives are more common in it than they were.

Tested on: Methionine sulfoxide reductase A (Bos taurus)
Assay: bovine MsrA enzyme inhibitors, primary screen, biochemical, absorbance, HTS (AID 651718);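 note: 0% = vehicle wells with enzyme and 100% = reference inhibitor wells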
Details: purified bovine MsrA, absorbance read-out; at 15.5 µM; hits give high values

inhibition, active:
CC(C)Oc1c(Br)cc(Br)cc1/C=N/NC(N)=S 6.79%, CC1CCCCN1S(=O)(=O)c1ccc(C(=O)Nc2nnc(-c3cccs3)o2)cc1 (centres undefined) 4.79%, COc1ccc(-c2cc3ccc(OCc4nn[nH]n4)cc3oc2=O)cc1 6.87%, CCOC(=O)c1c(C(C#N)C#N)cc(C)nc1C 5.28%, O=C(N/N=C/c1ccc(Br)o1)c1cncc(Br)c1 4.63%, CCOc1ccc2[nH]c(C(=O)N/N=C/c3cccc(OC)c3OC)cc2c1 5.19%, CC(Nc1ccc([N+](=O)[O-])cc1[N+](=O)[O-])c1ccccc1 (centres undefined) 35.6%, O=C(N/N=C/c1ccco1)c1ccc(C(=O)N/N=C/c2ccco2)o1 10%, COc1ccc(/C=C(/NC(=O)c2ccco2)C(=O)Nc2ccc(C(C)=O)cc2)cc1 6.24%, COc1ccc(C2=NS(=O)(=O)N(C)C(C(=O)N3CCCCC3)=C2)cc1 5.54%, CCC1S/C(=N/N=C/c2ccco2)NC1=O (centres undefined) 4.55%, NC(=S)NN=Cc1ccc(OC(=O)COc2cc(Cl)c(Cl)cc2Cl)cn1 4.84%, C(=N/Nc1cc(N2CCOCC2)nc(N2CCOCC2)n1)/c1ccccc1 5.01%, Cc1ccc(Nc2ccc(C(N)=O)cc2[N+](=O)[O-])cc1 11.1%, COc1ccc(/C=N/n2nnnc2N)cc1OC 4.82%

inhibition, inactive:
O=C(O)c1ccc(F)c(S(=O)(=O)Nc2ccccc2)c1 -0.45%, CCCCCCCCN1C(=O)[C@@H](CC(=O)NCCCC)C[C@@]2(C(=O)OC)C1=C[C@H](C(C)(C)C)O[C@@H]2C 0.08%, O=C1[C@@H](c2ccccc2)[C@@H](c2ccccc2)N1c1ccccc1 0%, COc1cc(C2CC(=O)N3CN(Cc4ccccc4)CSC3=C2C#N)ccc1OCc1ccccc1 (centres undefined) 0.9%, COc1ccc(C(=O)Nc2c(N)nc(SCC(=O)N3CCC(C)CC3)[nH]c2=O)cc1OC -1.43%, COC(=O)[C@]12C[C@H](CC(=O)NCCC(C)C)C(=O)N(CCc3ccc(OC)c(OC)c3)C1=C[C@H](C(C)(C)C)O[C@@H]2C -0.48%, COc1ccc(NC(=O)N(C)C[C@@H]2OCCCC[C@@H](C)Oc3ccc(NC(=O)NC4CCCCC4)cc3C(=O)N([C@H](C)CO)C[C@@H]2C)cc1 -0.24%, Oc1cccc(CCc2ccccn2)c1 -1%, CCN(CC)Cc1c(C(=O)OC)nnn1-c1nonc1N 0.6%, Cc1ccc(C)c2[nH]c(=O)c(CN(Cc3cccnc3)C(=S)NCc3ccco3)cc12 0.59%, COC(=O)C1=C(C)N(Cc2ccccc2C(F)(F)F)C(=NCC2CC2)NC1c1cccc(Cl)c1 (centres undefined) -2.13%, COCCNC(=S)N(C)[C@H]1C[C@H]2c3[nH]c4ccccc4c3CCN2C[C@H]1[C@H](C)O 0.16%, Cc1cc2c(cc1C)NC1(C[C@H]3CCC(=O)N4CC[C@@H](C1)[C@@H]34)C(=NC(C)(C)CC(C)(C)C)N2 (some centres undefined) 0.45%, NC(=O)c1ccc(-c2csnn2)cc1 1.41%, CC1=C(N2CCN(c3ncccn3)CC2)CCC1=O 0%, Cn1c(=O)c2c(nc(N/N=C/c3cccs3)n2Cc2ccc(Br)cc2)n(C)c1=O -0.37%, COc1cccc2[nH]c(C(=O)NCCc3ccccc3)cc12 -0.25%, Cc1nc2nc(SCC(=O)Nc3cccc(F)c3)[nH]c2cc1Br -0.88%, CC(C)(C)C(c1nc2ccccc2[nH]1)n1c(Cc2csc3ccccc23)nc2ccccc21 (centres undefined) -0.41%, CSCc1nnc(NC(=O)c2ccc(S(=O)(=O)N3CCCCC3C)cc2)o1 (centres undefined) -0.31%, COc1ccc(/C=C(/NC(=O)c2ccccc2)C(=O)Nc2cccc(C(=O)O)c2)cc1 1.96%, COc1ccccc1/C=C1\SC(=O)N(CCC(=O)N(C)C2CCS(=O)(=O)C2)C1=O (centres undefined) 1.66%, CC(/C=N/NC(=O)c1cc(-c2ccc3ccccc3c2)n[nH]1)=C\c1ccco1 2.77%, CC1(C)C/C(=N/Nc2ccc([N+](=O)[O-])cc2[N+](=O)[O-])C(C)(C)O1 -0.53%, Nc1ncnc2c1ncn2[C@@H]1O[C@H](C(=O)N[C@@H](CCc2ccccc2)C(=O)N2CCCN(Cc3cccs3)CC2)[C@@H](O)[C@H]1O -0.82%, COc1cccc(CNC(=O)[C@H]2CCCN2C(=O)[C@H]2CCCN2C(=O)C2CCCCC2)c1 -0.24%, CCN(C(=O)CSc1nnc(-c2ccncc2)o1)c1ccccc1 -1.04%, Nc1nc2c(ncn2[C@@H]2O[C@H](C(=O)N[C@H](Cc3ccccc3)C(=O)NCC3CCCCC3)[C@@H](O)[C@H]2O)c(=O)[nH]1 0.66%, Cc1ccc2nc(CN(C)C(=O)[C@@H](Cc3ccccc3)NC(=O)[C@H]3O[C@@H](n4ccc(=O)[nH]c4=O)[C@H](O)[C@@H]3O)[nH]c2c1 0.5%, CC(=O)C1=C(O)C(=O)N(c2cccnc2)C1c1ccc([N+](=O)[O-])cc1 (centres undefined) 3.72%, Cc1c(C(=O)NNC(=O)c2ccncc2)oc2ccccc12 0.46%, CCCCNC(=O)C(C)N(CCN(C)C)C(=O)CCCCCN1C(=O)NC(c2ccc(Cl)cc2)C(C(=O)OCc2ccccc2)=C1C (centres undefined) 1.77%, O=C(Nc1ccc(C(=O)O)cc1)/C(=C\c1ccccc1)NC(=O)c1ccc(Br)cc1 -0.28%, Cc1ccc(S(=O)(=O)N(C)c2ccc(OCC(=O)NC3=NCCS3)cc2)cc1 -0.97%, CCc1nnc(NC(=O)c2ccco2)s1 2.11%, Cc1ccc(S(=O)(=O)c2c[nH]c3ccc(Cl)cc3c2=O)cc1 -0.29%, Cc1cc2c(nc1C)CCCN2C 0.48%, O=C(CSc1nnc(-c2cccnc2)n1Cc1ccco1)c1ccc(Cl)c(Cl)c1 -1.02%, Cc1cc(OC(=O)NCCc2ccc(F)cc2)ccc1F 0.24%, Cc1c(Cl)c([N+](=O)[O-])nn1Cc1ccc(C(=O)N/N=C\c2cc(Cl)ccc2O)o1 0.28%, C=CC1=CCN(S(=O)(=O)C(C)(C)C)[C@@H]1CCO -1.1%, Cc1ccc(C)c(N2C(=O)CS/C2=N\NC(=O)c2ccccc2Cl)c1 0.65%, COc1ccc(/C=C(\C#N)C(=O)ONC2=NCCCCC2)cc1 1.44%, COc1ccc(CN2CCC(C)(Oc3cccc(F)c3)C2)c2ccccc12 (centres undefined) 0.31%, CCOC(=O)C1=C(C(=O)OCC)C2N(Cc3ccc(C#N)cc3)c3ccccc3[C@@]23C[C@@H](C(=O)OC)N(S(=O)(=O)c2ccc(F)cc2)C3=N1 (some centres undefined) 1.03%, N#Cc1ccc(S(=O)(=O)NCC(=O)OCC(=O)NCCc2ccccc2)cc1 0.77%, C[C@H](O)[C@@H]1C(=O)N2CCc3c([nH]c4c(-c5ccc6c(c5)OCO6)cccc34)[C@@H]2C[C@@H]1N(C)C(=O)c1ccco1 -0.82%, C[C@H](CO)N1C[C@H](C)[C@@H](CN(C)C(=O)Nc2ccccc2F)OCc2cn(nn2)CCCC1=O -1.47%, COC(=O)[C@]12C[C@H](CC(=O)NCc3ccc(C)o3)C(=O)N(CCC3=CCCCC3)C1=C[C@H](C(C)(C)C)O[C@@H]2C -0.16%, CC(=O)Nc1ccc2nc(NC(=O)CS(=O)(=O)c3ccc(F)cc3)sc2c1 1.73%, Cn1c(=NC(=O)c2ccco2)sc2cccc(F)c21 4.22%, O=C(COC(=O)CCC(=O)c1cccs1)NCc1ccco1 -1.07%, COc1ccc(/C=N/N(C)C2=NS(=O)(=O)c3ccccc32)cc1OC 1.42%, COc1cccc(-c2ccc(SCC(=O)N3CCN(c4ccccc4)CC3)nn2)c1 -0.38%, COc1ccccc1C(=O)N1O[C@]23C=C[C@]14C[C@@H](O)CC[C@]4(C)C2CC[C@]1(C)[C@@H]([C@H](C)/C=C/[C@H](C)C(C)C)CC[C@H]13 (some centres undefined) -0.78%, C/C(=N\Nc1ccccc1)c1cccs1 -0.47%, O=c1[nH]c(-c2ccccc2)cn1C1CCN(Cc2ccc(-c3nc4ccc(F)cc4nc3-c3ccccc3)cc2)CC1 1.06%, CC(=O)c1ccc(S(=O)(=O)NCC2CCN(C(=O)C(=O)c3cccs3)CC2)cc1 0.56%, CCCN(CC(=O)Nc1ccccc1OC)C(=O)CCC(=O)c1ccc(F)cc1 -0.69%, CC(C)(C)c1ccc(S(=O)(=O)NCC2CCN(C(=O)C(=O)c3cc4ccccc4o3)CC2)cc1 1.27%, O=C(O)C(CCc1ccccn1)c1ccccc1 (centres undefined) -0.84%, CN(Cc1ccccc1)C(=O)[C@@H]1CCCN1C(=O)[C@@H]1CCCN1C(=O)c1c(F)cccc1F 1.12%, OC(CCl)CCl -0.37%, CCOC(=O)c1c(C)[nH]c(C)c1C(=O)CSc1nc(N)cc(N)n1 0.97%, COc1ccc(C2=CN(Cc3ccccc3)C(c3ccc(OC)cc3)CC2=O)cc1 (centres undefined) -0.65%, N=C1c2ccccc2-c2ccccc21 0.22%, COCc1cc(N2CCN(C(=O)OC(C)(C)C)C[C@@H]2C)ccc1N1CCN(Cc2ccccc2)[C@H](C)C1 -0.33%, Cc1c(C=O)c2ccccc2n1CC(=O)O 2.23%, COC(=O)C1=C(C)N(Cc2ccccc2C(F)(F)F)C(=NCc2ccc(OC)cc2)NC1c1cccc(C(F)(F)F)c1 (centres undefined) -3.43%
